# High-throughput results deposited in PubChem by National Center for Advancing Translational Sciences (NCATS).
# Pf growth 48h = P. falciparum growth inhibition at 48 hours (one generation); P. falciparum luciferase growth in erythrocytes, 48 h; Potency, µM (top dose mostly 28.7 µM), most hits filed as inhibitors; 310,000 compounds, 5.9% hits
#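 Cell-based growth assay: transgenic P. falciparum expressing firefly luciferase, cultured in red cells within RPMI 1640 containing 0.5% w/v Albumax, 24 mM bicarbonate and gentamycin. A drop in luciferase activity indicates inhibition.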
# NS1 inh = blocks influenza NS1 protein function | Potency, µM (doses to about 46.1 µM) | 270,000 compounds, 0.4% hits | AID 2326; calls by dose curve; further: actives are rising curves; nearly all actives have a fitted effect of over 50% in size
#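 S. cerevisiae expressing influenza A NS1, grown in glucose, washed, then diluted 1:100 into pH 6.0 -URA galactose medium with 23 nl compound. Growth recovery read as OD600; NS1-free strain serves as control.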
# Cycloheximide cs = affects cycloheximide protein synthesis inhibition readout, counter-screen. max response, %. cell reporter, cycloheximide protein synthesis inhibition counterscreen. 300,000 compounds, 12% hits. AID 2314; in the data active means max response mostly above about 13%, no sharp cut-off; inactive means mostly below about 14%; further: read at 38.3 µM for the half of the compounds with a filed dose
# Giardia FBPA inh = Giardia lamblia aldolase inhibition | purified Giardia FBPA | Potency, µM (highest dose often 59.6 µM), usual class: inhibitors | 290,000 compounds, 0.71% hits; further: nearly all actives have a fitted effect of over 55% in size
# Target sequence (A8B2U2 whole entry, looked up): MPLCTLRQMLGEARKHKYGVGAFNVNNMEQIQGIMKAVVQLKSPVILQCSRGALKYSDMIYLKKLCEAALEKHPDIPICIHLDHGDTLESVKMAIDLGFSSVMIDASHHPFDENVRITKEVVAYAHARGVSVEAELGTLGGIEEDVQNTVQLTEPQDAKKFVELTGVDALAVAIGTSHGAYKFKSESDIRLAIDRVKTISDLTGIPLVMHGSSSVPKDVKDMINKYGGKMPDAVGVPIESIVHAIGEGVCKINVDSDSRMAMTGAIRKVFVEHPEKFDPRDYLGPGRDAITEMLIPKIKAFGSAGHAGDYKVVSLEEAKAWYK
#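 40 nM FBPA preincubated 10 min at RT with compound (up to 57.5 uM final), then substrate plus GAPDH/TPI/NAD/arsenate coupling and diaphorase/resazurin added. Fluorescence read after 20 min at RT, 525/598 nm.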
# Pf growth 96h = P. falciparum growth inhibition at 96 hour, primary screen for plastid delayed-death inhibitors. P. falciparum luciferase reporter growth, 96 h. Potency, µM (doses to about 28.7 µM), most hits filed as inhibitors. 320,000 compounds, 6.9% hits. AID 504834
#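 Erythrocytes infected with luciferase-expressing P. falciparum were dispensed at 2% hematocrit and 0.05% parasitemia (final), then incubated with compounds 96 hours at 37 C in 5% CO2. Luminescence after detection reagent addition reported growth.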
# Shiga toxin inh = blocks Shiga toxin action in Vero cells. AID 2315. inhibition, % at 38.7 µM. Vero cells, Shiga toxin protein synthesis inhibition reporter. 290,000 compounds, 9.2% hits; in the data active means inhibition mostly above about 28%, no sharp cut-off; inactive means mostly below about 43%
# A number is an active result; i = inactive; ? = inconclusive; nt = no result shown; + = active, no number; [ ] = another dose, or the depositor's remark. The list is not random: actives were taken first. Their share in the collection is about 21%. Unless noted, the call rests on the fitted dose curve; in most records, active means well fitted curve in the direction sought with a large enough effect; inconclusive means small, poorly fitted or top-dose-only effect, or another doubt; inactive means no such curve, though single readings can be large; an effect the other way counts as inactive or inconclusive.
SMILES,Pf growth 48h,NS1 inh,Cycloheximide cs,Giardia FBPA inh,Pf growth 96h,Shiga toxin inh
COc1ccc(CNC(=O)COC(=O)c2cc(-c3ccc(Cl)s3)nc3ccccc23)cc1,i,i,i,i,nt,i
CS(=O)(=O)c1ccc(Cl)c(C(=O)NC2CCSc3ccccc32)c1 (stereo unspecified),i,i,22,i,i,i
CC(C)(C)c1ccc(C2CC2C(=O)N/N=C\c2ccc[nH]2)cc1 (stereo unspecified),?,i,12,i,i,i
O=C1CCC([N+](=O)[O-])C(c2ccccc2F)N1 (stereo unspecified),i,i,i,i,i,i
CN1CCCN(C(=O)c2ccc(Cl)s2)CC1,i,i,i,nt,?,i
O=C(c1cccc(N2C(=O)C3CC=CCC3C2=O)c1)N1CCCCCC1 (stereo unspecified),i,i,i,i,0.17µM,i
C/C(=N\NC(=O)c1ccccc1O)c1ccc(NC(=O)Cc2ccccc2)cc1,i,i,29,nt,i,41
COc1cccc(Oc2cn[nH]c2-c2ccc(OCC(=O)NN)cc2O)c1,?,i,i,i,?,i
Cc1c(C(=O)Nc2cc(F)cc(F)c2)cnn1-c1ccccc1,i,i,52,i,i,nt
Cc1ncsc1C(=O)NCc1ccc(N2CCCC2=O)cc1,nt,i,i,i,4.7µM,i
CCC(=O)c1ccc(OCC(=O)NCC2COc3ccccc3O2)cc1 (stereo unspecified),i,nt,nt,nt,?,nt
COc1ccc(CN2CCNC(=O)C2CC(=O)N2CCCN(C(C)=O)CC2)c(OC)c1 (stereo unspecified),i,i,i,i,?,i
Cc1ccccc1NC(=S)NC(=O)c1cc(-c2ccccc2)nc2ccccc12,?,?,i,i,9.3µM,i
Cc1cc(C(=O)COC(=O)Cc2ccc(Br)cc2)c(C)n1C,i,nt,nt,nt,?,nt
Cc1ccc(-c2ccc(CCC(=O)O)n2NC(=O)c2cccs2)cc1,i,?,33.9,?,nt,i
CCOc1ccc(N(CC(=O)NCc2ccccc2Cl)S(=O)(=O)c2c(C)noc2C)cc1,13µM,i,i,nt,?,i
CCOc1ccc(OCC)c(NC(=O)CN2CCN(c3cccc(C)c3)C(C)C2)c1 (stereo unspecified),13µM,i,i,?,?,i
CCN(CC)CCn1c2c(c(SCC(=O)Nc3cc(C)on3)nc1=O)CCCC2,?,nt,nt,nt,i,nt
COc1ccc(CCNS(=O)(=O)c2ccc(Cl)cc2)cc1OC,i,i,i,i,i,i
CN(C)c1ccc(-c2nnc(-c3ccc(S(=O)(=O)C(F)F)cc3)o2)cc1,i,i,i,i,?,i
OCC1OC([S-])[C@H](O)C(O)C1O.[Au+] (stereo partly specified),i,nt,nt,i,4.8µM,nt
CC(C)(C)OC(=O)NCc1ccc(CNC(=O)c2[nH]cnc2C(=O)NC2CCN(C(=O)OC(C)(C)C)CC2)cc1,5.86µM,nt,nt,nt,?,nt
Cc1ccc(-c2nc3ncccc3o2)cc1NC(=O)c1ccc([N+](=O)[O-])o1,i,i,i,i,i,i
Cn1c(-c2ccccc2)c(C=O)c2ccccc21,i,i,i,i,?,i
Cc1cccc(NC(=O)CSc2nnc(NC(=O)C3CC3)s2)c1C,i,i,i,i,i,i
SMILES,Pf growth 48h,NS1 inh,Cycloheximide cs,Giardia FBPA inh,Pf growth 96h,Shiga toxin inh
Clc1cc(Cl)c(OCC#CI)cc1Cl,?,nt,nt,nt,13µM,nt
COc1ccc(OC)c(C2C(C(=O)c3ccco3)=C(O)C(=O)N2CC2CCCO2)c1 (stereo unspecified),i,i,i,i,?,i
ClCc1nc2ccccc2n1Cc1ccccc1,6.6µM,i,i,i,?,i
Cc1cc(C)cc(OCC(=O)OCC(=O)N2CCc3ccccc32)c1,i,nt,nt,nt,i,nt
COc1ccc(C(C)=O)cc1COC(=O)c1ccc(C)c(S(=O)(=O)N2CCOCC2)c1,9.3µM,nt,nt,nt,9.3µM,nt
O=C(COC(=O)COc1ccccc1)Nc1cccc([N+](=O)[O-])c1,i,i,i,i,i,i
O=C(O)CCCC(=O)N(Cc1ccccc1)Cc1ccccc1,nt,i,i,i,nt,i
CC(=O)NC(=S)Nc1sc2c(c1C#N)CCCCC2,i,i,30,i,i,84
CC1(C)Cc2c(sc3nc4n(c(=O)c23)CCC4)CO1,i,i,i,i,i,i
O=C(C1CCN(c2nnc(N3CCCC3=O)s2)CC1)N1CCN(Cc2ccc3c(c2)OCO3)CC1,?,i,i,i,?,i
Cc1ccc([C@@]2(C)CC/C(=N/N=C3\CC[C@](C)(c4ccc(C)c(C)c4)c4cc(C)c(C)cc43)c3cc(C)c(C)cc32)cc1C,nt,i,nt,nt,nt,nt
COc1ccc2nc(NC(=O)C3CCCO3)sc2c1 (stereo unspecified),i,i,65,i,?,101
C#CCCCO/N=C1/C[C@@H](O)[C@@H](O)[C@@H]2[C@H]3C(=O)N(c4ccc(F)cc4F)C(=O)[C@@H]3CC[C@H]12,nt,nt,nt,i[12.9 µM],nt,nt
Cc1cnc(CNc2nc(-c3cccc(NS(C)(=O)=O)c3)nc3ccccc23)cn1,nt,nt,nt,i,nt,nt
O=C(N/N=C1/C[C@@H](O)[C@@H](O)[C@@H]2[C@@H]3C(=O)N(c4cccc(Oc5ccccc5)c4)C(=O)[C@H]3CC[C@@H]12)OCc1ccccc1,nt,nt,nt,i[12.9 µM],nt,nt
Cc1cc2[nH]c(=O)c(=O)[nH]c2cc1S(=O)(=O)NC1CCCCC1C (stereo unspecified),i,i,i,i,4.7µM,i
CCN(CC(=O)Nc1ccc2c(c1)OCCO2)C(=O)c1cccc(OCC(C)C)c1,i,i,16,nt,?,i
CNC(=S)N/N=C/c1cn(CCOc2ccc(OC)cc2)c2ccccc12,?,?,i,i,5.9µM,i
CC(C)NC(=O)N1CC[C@@]2(CCCN(S(C)(=O)=O)C2)C1,nt,nt,nt,i,nt,nt
Fc1ccccc1CCNc1c2c(nc3ncnn13)CCCC2,i,i,i,i,i,i
O=C(Nc1cccnc1)c1cc(-c2ccco2)on1,i,i,i,i,i,i
CC1CCN(C(=O)COC(=O)c2ccc(Br)o2)CC1,nt,i,67,i,i,94
CCOc1ccccc1NC(=O)CN(c1ccc(OC)cc1)S(=O)(=O)c1c(C)noc1C,9.3µM,i,i,i,?,i
C/C(=N\N=C(N)N)c1ccc(Cl)c(Cl)c1,4.1µM,i,i,i,?,i
CCOc1ccccc1N1C(=O)CC(Sc2n[nH]c(-c3ccccc3)n2)C1=O (stereo unspecified),i,i,i,i,i,i
SMILES,Pf growth 48h,NS1 inh,Cycloheximide cs,Giardia FBPA inh,Pf growth 96h,Shiga toxin inh
Cn1c2ccccc2c2nn(-c3ccccc3)c(=O)cc21,i,i,i,i,10µM,i
Cc1cccc(-c2noc(CCC(=O)Nc3ccccc3)n2)c1,i,i,i,i,nt,i
Cc1ccccc1OCc1nc2c3c(ncn2n1)-c1ccccc1CC31CCCC1,?,i,i,i,5.22µM,i
Cc1ccc(OCCN2CCN(C(=O)CCC(=O)Nc3nnc(CC(C)C)s3)CC2)cc1,11.7µM,i,i,i,0.329µM,i
CC(=O)OCCBr,nt,nt,i,i,nt,i
Cn1c(N2CCN(C(c3ccccc3)c3ccccc3)CC2)nc2ccccc21,?,i,i,i,13µM,i
